Experimental data: PubChem BioAssay (NCATS)
Inconclusive results are not listed. Calls of active or inactive are those of the source. The call rests on the fitted dose curve; in most records, active means well fitted inhibition curve with a large enough effect; inconclusive means small, poorly fitted or top-dose-only effect; inactive means flat fitted curve, though single readings scatter.

Target: Tyrosyl-DNA phosphodiesterase 1 (Homo sapiens) (UniProt Q9NUW8)
Assay: Confirmation Assay for Inhibitors of Tyrosyl-DNA Phosphodiesterase (TDP1) (AID 489007); further: nearly all actives have a fitted effect of over 40% in size
Conditions: recombinant human TDP1 enzymatic activity, dose-response
How it was run: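 Recombinant human Tdp1 (1 nM final), expressed in E. coli, preincubated 15 min with compound. Then 15 nM 5'-biotin/3'-phosphotyrosine-FITC DNA substrate added for 5 min at room temperature. AlphaScreen beads (10 ug/ml) added for 10 min; cleavage gives signal loss.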
Potency means the concentration at half of the fitted maximal effect.

Chain of Tyrosyl-DNA phosphodiesterase 1 (Homo sapiens) (Q9NUW8 whole entry, looked up): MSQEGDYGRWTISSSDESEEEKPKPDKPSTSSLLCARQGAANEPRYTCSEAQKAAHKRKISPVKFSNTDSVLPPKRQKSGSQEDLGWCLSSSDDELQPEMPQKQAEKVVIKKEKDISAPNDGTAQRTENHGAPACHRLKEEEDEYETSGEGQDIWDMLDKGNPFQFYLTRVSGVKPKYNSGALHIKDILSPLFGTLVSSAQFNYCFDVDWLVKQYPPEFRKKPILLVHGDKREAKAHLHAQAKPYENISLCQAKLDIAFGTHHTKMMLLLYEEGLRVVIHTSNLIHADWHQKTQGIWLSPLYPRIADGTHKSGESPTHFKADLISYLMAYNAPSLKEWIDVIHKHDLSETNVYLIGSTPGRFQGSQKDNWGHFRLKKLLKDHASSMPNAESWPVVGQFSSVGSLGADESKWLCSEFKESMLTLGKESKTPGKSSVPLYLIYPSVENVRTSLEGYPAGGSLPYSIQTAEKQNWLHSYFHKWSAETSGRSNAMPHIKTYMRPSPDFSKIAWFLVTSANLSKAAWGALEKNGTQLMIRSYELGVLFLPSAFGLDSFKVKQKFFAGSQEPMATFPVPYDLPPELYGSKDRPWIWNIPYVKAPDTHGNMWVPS

Potency, active:
O=c1cc(CCl)nc2sc3ccccc3n12 14.1 µM
COc1ccc2cc3cc(C(=O)NCc4cccs4)oc3nc2c1 25.1 µM
O=C(CSc1nccc(=O)[nH]1)NCc1ccco1 31.6 µM
CC(C)CN(C(=O)COC(=O)c1cc2c(s1)CCC2)C1CCS(=O)(=O)C1 (configuration not stated) 44.7 µM
Cc1nc(SCC(=O)O)c(C#N)c2c1CCCC2 8.91 µM
OC[C@@H]1[C@@H](c2ccccc2)C(c2cccc(Cl)c2)=NN1c1ccccc1 10 µM
O=C(O)c1ccc2ncsc2c1 39.8 µM
NC(=O)COC(=O)c1ccc(S(=O)(=O)NCc2ccco2)cc1 126 µM
CC(=O)c1ccc(S(=O)(=O)N2Cc3ccccc3CC2C(=O)O)cc1 (configuration not stated) 15.8 µM
Cc1ccc(NC(=O)CN2C(=O)S/C(=C\c3ccc(-c4cccc(C(=O)O)c4C)o3)C2=O)cc1 11.2 µM
Cc1ccc(CN2C(=O)N/C(=C\c3ccc(-c4ccc(C(=O)O)cc4C)o3)C2=O)cc1 7.94 µM
CCc1oc(C(=O)O)cc1COC 31.6 µM
Cc1nnc(NC(=O)CSc2ccc(-c3ccco3)nn2)s1 14.1 µM
O=C(O)c1ccc(/C=C/c2nc3sc4c(c3c(=O)[nH]2)CCC4)cc1 112 µM
Cc1ccc(C(=O)O)cc1-n1c(C)cc(C=O)c1C 15.8 µM
C=CCCN(Cc1ccccc1)S(=O)(=O)c1ccccc1Br 56.2 µM
COc1ccc(-n2c(NC(=O)c3ccc(Br)o3)c(C#N)c3nc4ccccc4nc32)cc1 100 µM
